# Source: PubChem BioAssay
# Most compounds without a hit are left out; they make up all but 3.5% or so of the library.
# Rv3671c inh – Rv3671c (M. tuberculosis) protease inhibition. P9WHR9. inhibition, % at 5.96 µM. 320,000 compounds, 0.048% hits. AID 2606; in the data active = inhibition above about 38%;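 note: extracellular domain of Rv3671c used as enzyme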
# Mtb FBA inh – inhibitors of M. tuberculosis fructose-bisphosphate aldolase; 360,000 compounds, 2.3% hits; purified M. tuberculosis FBA, fluorescence read-out; P9WQA3; inhibition, % at 1 µM
# Target sequence (P9WQA3 whole entry, looked up): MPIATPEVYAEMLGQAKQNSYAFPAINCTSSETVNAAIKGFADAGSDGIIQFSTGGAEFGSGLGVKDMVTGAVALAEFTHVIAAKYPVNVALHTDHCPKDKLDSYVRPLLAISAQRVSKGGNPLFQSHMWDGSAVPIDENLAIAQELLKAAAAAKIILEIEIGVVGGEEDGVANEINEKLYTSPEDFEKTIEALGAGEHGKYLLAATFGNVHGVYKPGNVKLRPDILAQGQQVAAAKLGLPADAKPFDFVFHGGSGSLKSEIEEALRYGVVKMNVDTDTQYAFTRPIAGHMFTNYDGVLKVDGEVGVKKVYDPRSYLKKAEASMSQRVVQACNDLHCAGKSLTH
# GDH-TPI counter-1 – inhibits GDH-TPI coupling enzymes, artifact for Mtb FBA screen; GDH-TPI coupled enzyme counterscreen, NADH absorbance; 360,000 compounds, 1.2% hits; AID 588335; inhibition, % at 4.8 µM; in the data active = inhibition above about 30%
# Mtb betalactam – beta-lactam sensitization of Mtb H37Rv. inhibition, % at 25 µM. 330,000 compounds, 0.27% hits. M. tuberculosis H37Rv growth with meropenem, percent inhibition; call rule not given here;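 note: growth measured after seven days incubation then overnight dye step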
# Mtb UGM inh – inhibitors of M. tuberculosis UDP-galactopyranose mutase. inhibition, % at 10 µM. 320,000 compounds, 0.06% hits. purified UGM, fluorescence polarization probe displacement. AID 504406; in the data active = inhibition above about 10%, passing the limit was not always enough
# Mtb FBA confirm – Mtb FBA inhibition, confirmed; AID 651616; inhibition, % at 1 µM; purified M. tuberculosis FBA, fluorescence read-out; 5,600 compounds, 78% hits; shares compounds with Mtb FBA inh
# GDH-TPI counter-2 – inhibits GDH-TPI coupling enzymes, flagging Mtb FBA hits; shares compounds with Mtb FBA inh; 5,600 compounds, 81% hits; GDH-TPI coupled enzyme counterscreen, fluorescence; inhibition, % at 1 µM; in the data active = inhibition above about 10%
# Numbers stand for hits; 0 = inactive; ? = inconclusive; - = no result given; + = active, no number. Cut-off read from the data, not from the text of the source, unless noted: active = inhibition above about 27%; inactive = the rest.
SMILES,Rv3671c inh,Mtb FBA inh,GDH-TPI counter-1,Mtb betalactam,Mtb UGM inh,Mtb FBA confirm,GDH-TPI counter-2
COc1ccc2cc(C(=O)C3CCCN(C(=O)c4snnc4C)C3)ccc2c1 (stereo not given),0,108,0,0,0,136,117
CCC(C)(NC=O)C(=O)Nc1c(C)cccc1C (stereo not given),0,0,0,0,0,-,-
CCN(CC)CCCN(Cc1cc2cc3c(cc2[nH]c1=O)OCO3)C(=S)NCc1ccco1,0,0,0,0,0,-,-
CCN1C(=O)c2cccc3c(S(=O)(=O)N4CCNCC4)ccc1c23,0,28,0,0,0,73,65
S=C1NCCOCCOCCOCCNC(=S)N2CCOCCOCCN1CCOCCOCC2,0,0,0,0,0,-,-
CN(C)CCCN(Cc1cc2cc3c(cc2[nH]c1=O)OCO3)C(=S)NCc1ccco1,0,27.3,0,0,0,+,+
CNc1nc(-c2ccc3c(c2)CCN3C(=O)c2ccc(F)cc2)cs1,-,0,0,-,-,-,-
COc1ccc(C(O)c2nc(-c3ccc(N(C)C)cc3)cs2)cc1 (stereo not given),-,0,0,-,-,-,-
CC(C#N)(Nc1ccc(Cl)cc1)c1cccnc1 (stereo not given),0,28,0,0,0,+,+
O=C(Nc1ccccc1F)C1CCCN(S(=O)(=O)c2ccc(-n3cnnn3)cc2)C1 (stereo not given),0,85,0,0,0,119,87
Cc1cc(C)n2cc(CSc3ccccn3)nc2n1,0,0,0,0,0,-,-
c1ccc(-c2nc(-c3nccc4ccccc34)oc2-c2ccccc2)cc1,0,62,0,0,0,91,52
CNc1ccc(-c2cc(OC)ccc2OC)cn1,-,98,0,-,-,+,155
O=C(COC(=O)c1cc(-c2ccc(Cl)s2)nc2ccccc12)NCc1ccco1,0,0,0,0,0,-,-
CC1CC(C)CN(C(=O)c2cc(-c3ccccn3)nc3ccccc23)C1 (stereo not given),0,0,0,0,0,-,-
O=C1OCC2=C1C(c1ccc(F)cc1)c1cc3c(cc1N2)OCO3 (stereo not given),-,27.2,0,-,-,133.2,141.8
O=C(CN1CCOCC1)Nc1ccc(OC(F)(F)F)cc1,0,0,0,0,0,-,-
COc1ccc(-c2nc3ccc(N4CCN(C)CC4)cc3c(=O)[nH]2)cc1,0,32,0,0,0,0,0
O=c1c2c(nc3c(-c4ccc(Cl)cc4)c[nH]n13)CCC2,0,44,0,?,0,32,28
COc1ccccc1/C=N/NC(=O)c1ccc2c(c1)OCO2,0,0,0,0,0,-,-
CN1CCN(c2c(F)cc3c(=O)c(C(=O)O)cn4c3c2SCC4)CC1,0,28,0,0,0,+,+
CC1(C)CC(NC(=O)COc2ccc3c4c(c(=O)oc3c2)CCCC4)CC(C)(C)N1,0,52,0,0,0,+,+
COc1ccc(C(=O)c2ccc(OC)cc2OC)cc1,0,0,0,0,0,-,-
CCCCn1nnnc1NCc1cccnc1,0,29.7,0,0,0,+,+
CCn1c(=O)c2cc(C(=O)NCCN3CCOCC3)sc2c2ccccc21,0,74.9,0,0,0,198.1,161.8
SMILES,Rv3671c inh,Mtb FBA inh,GDH-TPI counter-1,Mtb betalactam,Mtb UGM inh,Mtb FBA confirm,GDH-TPI counter-2
Cn1c(-c2ccc(CN3CCCCC3)o2)nc2ccccc21,0,32.5,0,0,0,0,12.1
CC(C)[C@H](NC(=O)C1CC(=O)N(c2ccc3c(c2)OCCO3)C1)C(=O)NC1CCCC1 (stereo not given in full),0,96,0,0,0,+,+
CCC(=O)Nc1c(S(=O)(=O)c2ccc(C)cc2)c2nc3ccccc3nc2n1C(C)c1ccccc1 (stereo not given),0,58,0,0,0,50,30
O=C(Cn1nc(-c2ccccc2)c2ccccc2c1=O)NCCO,0,0,0,0,0,-,-
CCOc1c2ccc(C(=O)NCc3ccc4c(c3)OCO4)cc2nn1CC,0,50.8,0,0,0,102.0,84.0
CCC/C(=N\NC(=O)c1ccco1)c1ccc(Cl)s1,-,0,0,0,0,-,-
COc1ccc(CNc2oc(Cc3cccc4ccccc34)nc2C#N)cc1,0,0,0,0,0,-,-
COc1ccccc1CNC(=O)COC(=O)c1ccc2c(=O)n3c(nc2c1)CCCCC3,0,0,0,0,0,-,-
O=c1c(Cc2c(F)cccc2Cl)c(O)ccn1CCCn1ccnc1,0,0,0,0,0,-,-
COc1ccc(C=C2C(=O)OC(C)(C)OC2=O)cc1OC,0,0,0,0,0,-,-
Cc1ccc(NC(=O)CN(C)CC(=O)Nc2ccccc2C(=O)Nc2ccccc2)cc1,0,73,0,0,0,0,0
